The results in this text go back to PubChem BioAssay (NCI).

Compounds without any hit were thinned out: in the full panel of roughly 83,000, 20% have a hit.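 Percent growth is the endpoint: 0 to 100 indicates growth inhibition (40 means 60% inhibition), 0 means no net growth, and negative values indicate cell death.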 Unmarked numbers belong to inactive results. Activity calls are given as the source filed them. How the source made its calls: active means growth percent below 10; inactive means the rest.

The test system of one assay is OVCAR-8 ovarian. Kind of assay: NCI-60 one-dose screen, 48 h (100 = growth as untreated, 0 = no growth, -100 = all killed). The settings on record: 10 µM unless noted.
For `O=C(NCCCNc1nccc(-n2ccc3cccnc32)n1)c1c(F)cccc1F`, the growth was 107%.
For `COc1ccc(C(=O)c2cc(OC)c3c(c2)OCO3)cc1O`, the growth was 17.8%.
`Cc1cc(C(C)(C)C)ccc1S`: the growth is 111%.
Same read-out and setting: for `Cn1cnc2c(N3CCN(C(=O)OCc4ccc5c(Cl)cc(Cl)c(O)c5n4)CC3)nc(Cl)nc21` the value was 51.3%; for `Fc1ccccc1-c1nc(-c2nc3cc(Cl)c(Cl)cc3[nH]2)c2ccccn12`, 68.4%.
As to `C1=Cc2ccccc2N(c2nnc(-c3ccccc3)o2)c2ccccc21`, the growth was 95.4%.
Consider `COc1cc(C2CC(c3ccc4c(c3)OCO4)=NN2C=O)cc(OC)c1OC` (stereo not given), for which the growth was 53.9%.
The same measure, in the same setting: the figure for `COc1ccc(/C=C2/C(=O)NC(SCC(=O)N3CCN(c4cc5c(cc4F)c(=O)c(C(=O)O)cn5C4CC4)CC3)=NC2N)cc1OC` (stereo not given) is 106%; for `COc1cc(C2CC(c3ccc4c(c3)OCO4)=NN2C(C)=O)cc(OC)c1OC` (stereo not given) it is 42%.
With `COc1cc(NCCCCCN)c2ncccc2c1`, the growth is 100%.
In the case of `C=C1CCC2C(C)(CO)C(O)CCC2(C)C1C/C=C1/C(=O)OCC1Oc1ccccc1C` (stereo not given), the growth is 72.5%.
Still for that read-out and setting: the figure for `CCCCCCCCCCCCCCCCNC(=O)OC(C)C` is 63.8%.
In the case of `O=C(/C=C/c1cc(-c2ccc3c(c2)OCO3)n[nH]1)c1ccc2c(c1)OCO2`, the growth is 86.9%.
Take `c1cc(C2=N[C@@H]3c4ccccc4C[C@@H]3O2)nc(C2=N[C@@H]3c4ccccc4C[C@@H]3O2)c1`: the growth was 106%.
Turning to `COc1ccccc1CNCCCN1C(=O)c2ccc3c4c(ccc(c24)C1=O)C(=O)N(CCCNCCCCNCCCN)C3=O`, the growth is 4.19% (active).
For `NC(=N\N=C/c1ccc(O)cc1)/C(N)=N\N=C/c1ccc(O)cc1`, the growth is 73.9%.
Take `COc1ccc(-c2c(N)n[nH]c2-c2cc(OC)c3c(c2)OCCO3)cc1`: the growth was 83.5%.
`C=C1CCC2C(C)(CO)C(O)CCC2(C)C1C/C=C1/C(=O)OCC1O/C=C/c1ccccc1` (stereo not given): the growth was 55.3%.
Consider `CC(C)(C)n1cc(-c2ccnc(NCCNS(=O)(=O)c3ccc(F)cc3)c2)c(-c2cccc(O)c2)n1`, for which the growth was 62.4%.
Still for that read-out and setting: the figure for `COc1ccc2c(c1)OC1=C(C(=O)OC1)C2c1cc(OC)c2c(c1)OCO2` (stereo not given) is 20.2%.
As for `CC(C)OC(=O)N1CCOCC1`, the growth is 95.6%.
`CC12CCC3C4(C)COC(c5ccccc5Cl)OC4CCC3(C)C1CC(C1=CCOC1=O)O2` (stereo not given): the growth is 65.1%.
`CCCOC(=O)n1cccc1`: the growth is 108%.
On the same count and under the same terms, for `O=S(=O)(NCCCNc1nccc(-n2ccc3cccnc32)n1)c1cccc(C(F)(F)F)c1` the value was 105%; for `Cc1ccc(S(=O)(=O)NCCNc2cc(-c3cn(C(C)(C)C)nc3-c3cccc(O)c3)ccn2)cc1`, 79%.
The same measure, in the same setting: for `Cc1ccc(S(=O)(=O)NCCCNc2cc(-c3cn(C(C)(C)C)nc3-c3cccc(O)c3)ccn2)cc1` the value was 71.9%; for `C=C1CCC2C(C)(CO)C(O)CCC2(C)C1CC(NCc1ccccc1)C1=CCOC1=O` (stereo not given), 94%.
As to `COc1ccc2c(c1)NC1=C(C(=O)OC1)C2c1cc(OC)c2c(c1)OCO2` (stereo not given), the growth was 20.7%.
For the compound `COc1cc(Nc2ncccc2C(=O)NCc2cn(Cc3cccc(Oc4ccccc4)c3)nn2)cc(OC)c1`, the growth is 53.9%.
`CC12CCC3C4(C)COC(c5ccco5)OC4CCC3(C)C1CC(C1=CCOC1=O)O2` (stereo not given): the growth is 108%.
Take `C=C1CCC2C3(C)COC(C)(C)OC3CCC2(C)C1C/C=C1/C(=O)OCC1Oc1ccccc1OC` (stereo not given): the growth is 81.1%.
On to `O=C(/C=C/c1ccccc1)c1cccc(O)c1`, for which the growth was 86.5%.
Turning to `CC(C)(C)n1cc(-c2ccnc(NCCCNS(=O)(=O)c3ccc(F)cc3)c2)c(-c2cccc(O)c2)n1`, the growth is 51.5%.
On to `COc1cc(C2C3=C(COC3=O)Nc3cc4c(cc32)OCO4)cc2c1OCO2` (stereo not given), for which the growth was 14.3%.
For the compound `O=C(NCCNc1nccc(-n2ccc3cccnc32)n1)c1ccc(C(F)(F)F)cc1`, the growth is 103%.
Still for that read-out and setting: the figure for `COc1cc(C2C3=C(COC3=O)Nc3cc4c(cc32)CCC4)cc2c1OCO2` (stereo not given) is 24.5%; for `COc1ccc(-c2ccc(C)n2-c2ccc(-c3nc4cc(Cl)ccc4s3)cc2)cc1` it is 104%; for `O=C(NCc1cn(Cc2cccc(Oc3ccccc3)c2)nn1)c1cccnc1Nc1ccc(F)cc1` it is 67.2%.
`CC12CCCC(CC(=O)c3[nH]c4ccccc4c31)C2` (stereo not given): the growth was 31.1%.

The next assay relates to OVCAR-5 ovarian. The assay is described as above. The settings on record: 10 µM unless noted.
As for `O=C(NCCCNc1nccc(-n2ccc3cccnc32)n1)c1c(F)cccc1F`, the growth is 98.9%.
Turning to `Cn1cnc2c(N3CCN(C(=O)OCc4ccc5c(Cl)cc(Cl)c(O)c5n4)CC3)nc(Cl)nc21`, the growth was 90.5%.
As for `C1=Cc2ccccc2N(c2nnc(-c3ccccc3)o2)c2ccccc21`, the growth was 98.2%.
As for `COc1ccc(/C=C2/C(=O)NC(SCC(=O)N3CCN(c4cc5c(cc4F)c(=O)c(C(=O)O)cn5C4CC4)CC3)=NC2N)cc1OC` (stereo not given), the growth was 104%.
Regarding `C=C1CCC2C(C)(CO)C(O)CCC2(C)C1C/C=C1/C(=O)OCC1Oc1ccccc1C` (stereo not given), the growth was 91.8%.
On the same count and under the same terms, the figure for `c1cc(C2=N[C@@H]3c4ccccc4C[C@@H]3O2)nc(C2=N[C@@H]3c4ccccc4C[C@@H]3O2)c1` is 98.3%; for `C=C1CCC2C(C)(CO)C(O)CCC2(C)C1C/C=C1/C(=O)OCC1O/C=C/c1ccccc1` (stereo not given) it is 93.5%.
For `CC(C)(C)n1cc(-c2ccnc(NCCNS(=O)(=O)c3ccc(F)cc3)c2)c(-c2cccc(O)c2)n1`, the growth is 68.6%.
As for `CC12CCC3C4(C)COC(c5ccccc5Cl)OC4CCC3(C)C1CC(C1=CCOC1=O)O2` (stereo not given), the growth is 91.3%.
Consider `O=S(=O)(NCCCNc1nccc(-n2ccc3cccnc32)n1)c1cccc(C(F)(F)F)c1`, for which the growth is 101%.
Still for that read-out and setting: the figure for `Cc1ccc(S(=O)(=O)NCCNc2cc(-c3cn(C(C)(C)C)nc3-c3cccc(O)c3)ccn2)cc1` is 80%; for `Cc1ccc(S(=O)(=O)NCCCNc2cc(-c3cn(C(C)(C)C)nc3-c3cccc(O)c3)ccn2)cc1` it is 78.5%; for `C=C1CCC2C(C)(CO)C(O)CCC2(C)C1CC(NCc1ccccc1)C1=CCOC1=O` (stereo not given) it is 94.3%.
With `COc1cc(Nc2ncccc2C(=O)NCc2cn(Cc3cccc(Oc4ccccc4)c3)nn2)cc(OC)c1`, the growth is 83.2%.
For `CC12CCC3C4(C)COC(c5ccco5)OC4CCC3(C)C1CC(C1=CCOC1=O)O2` (stereo not given), the growth was 99.8%.
`C=C1CCC2C3(C)COC(C)(C)OC3CCC2(C)C1C/C=C1/C(=O)OCC1Oc1ccccc1OC` (stereo not given): the growth was 101%.
In the case of `CC(C)(C)n1cc(-c2ccnc(NCCCNS(=O)(=O)c3ccc(F)cc3)c2)c(-c2cccc(O)c2)n1`, the growth was 65%.
For `O=C(NCCNc1nccc(-n2ccc3cccnc32)n1)c1ccc(C(F)(F)F)cc1`, the growth was 106%.
For `COc1ccc(-c2ccc(C)n2-c2ccc(-c3nc4cc(Cl)ccc4s3)cc2)cc1`, the growth was 74.6%.
As for `O=C(NCc1cn(Cc2cccc(Oc3ccccc3)c2)nn1)c1cccnc1Nc1ccc(F)cc1`, the growth is 89.3%.
Still for that read-out and setting: the figure for `CC12CCCC(CC(=O)c3[nH]c4ccccc4c31)C2` (stereo not given) is 34.6%.
